The list is not random: actives were taken first. Their share in the collection is about 3.4%.
Tau fibril ThT = inhibitors of human tau fibril formation, thioflavin T binding | recombinant tau K18 P301L, heparin-induced fibrillization, ThT fluorescence | Potency, µM (series often up to 57.4 µM), inactives show top-dose activity, negative = inhibition, most hits filed as inhibitors | hit rate 2.1% among 270,000; also: nearly all actives have a fitted effect of over 55% in size
Target sequence (P10636 561-689 P618L limits assumed): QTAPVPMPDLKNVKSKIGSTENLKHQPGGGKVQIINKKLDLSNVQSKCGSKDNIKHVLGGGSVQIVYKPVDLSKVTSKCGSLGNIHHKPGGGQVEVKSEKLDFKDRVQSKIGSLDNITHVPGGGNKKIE
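Aggregation was driven by heparin (20 uM final) acting on recombinant tau […] bearing P301L in 100 mM sodium acetate pH 7; fibrils were detected with Thioflavin T.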
RGS12 GoLoco inh = inhibitors of human Gai1-RGS12 GoLoco interaction (red fluorophore). P63096. Gai1:RGS12 GoLoco peptide FP, rhodamine, 10 min. Potency, µM (top dose mostly 61.6 µM), for the others: top-dose activity, negative = inhibition, hits mostly inhibitors. hit rate 0.44% among 230,000. AID 880; active = well fitted inhibition curve with a large enough effect, not every such curve was filed as active; inactive = no such curve, though single readings can be large or run the other way; also: nearly all actives have a fitted effect of over 30% in size
Target sequence (P63096 whole entry, looked up): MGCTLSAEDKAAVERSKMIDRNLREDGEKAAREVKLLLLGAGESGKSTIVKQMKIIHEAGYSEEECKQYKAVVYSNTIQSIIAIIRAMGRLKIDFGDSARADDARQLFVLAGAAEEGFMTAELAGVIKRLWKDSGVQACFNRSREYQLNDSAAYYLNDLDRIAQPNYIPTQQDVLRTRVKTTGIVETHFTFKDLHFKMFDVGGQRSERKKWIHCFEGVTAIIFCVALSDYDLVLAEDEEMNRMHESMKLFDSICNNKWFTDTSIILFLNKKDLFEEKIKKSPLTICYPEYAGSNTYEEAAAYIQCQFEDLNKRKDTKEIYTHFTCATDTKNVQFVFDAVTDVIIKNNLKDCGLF
Tau FP inhib = tau fibrillization inhibition (FP). K18 P301L tau heparin fibrillization, Alexa594 FP, 6 h. Potency, µM (doses to about 57.7 µM), for inactives: at the highest dose activity, negative = inhibition, hits mostly inhibitors. P10636. hit rate 0.39% among 280,000. AID 1468; also: nearly all actives have a fitted effect of over 55% in size
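K18 P301L tau (15 uM unlabeled/0.24 uM Alexa 594-labeled, final) + compound + heparin 20 uM final; 100 mM NaOAc pH 7; 6 hr 37 C; ThT 30 uM final added, 1 hr RT; FP ex 555/em 632 nm.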
KDM4E inh = JMJD2E (human) inhibition | B2RXH2 | JMJD2E catalytic domain, FDH-coupled NADH fluorescence (FDH is formaldehyde dehydrogenase) | Potency, µM (top dose mostly 57.1 µM), for inactives: top-dose activity change, negative = inhibition, hits mostly inhibitors | hit rate 1.6% among 230,000; active = well fitted inhibition curve with a large enough effect, not every such curve was filed as active; inconclusive = small, poorly fitted or top-dose-only effect, or another doubt; inactive = no such curve, though single readings can be large or run the other way;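 also: 0% = wells with enzyme and -100% = buffer wells without enzyme; nearly all actives have a fitted effect of over 50% in size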
Tau fluor cs = counter-screen for tau fibril formation inhibitors. tau K18 P301L (four-repeat tau fragment) Alexa594 fluorescence, heparin fibrillization. Potency, µM (titrated, usually from 57.7 µM), without a hit: at the highest dose activity change, negative = decrease. hit rate 0.93% among 280,000. AID 1463; also: nearly all actives have a fitted effect of over 55% in size
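Human K18 P301L tau (15 uM unlabeled plus 0.24 uM Alexa 594-labeled, final) in 100 mM sodium acetate pH 7 was mixed with compound and 20 uM heparin and incubated 6 hr at 37 C.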
An asterisk follows results filed as active; u = inconclusive; x = no result shown; ! = not confirmed by another sample; [ ] = remark or other dose. Unless noted, calls follow the shape of the dose curve; as a rule, active = well fitted curve in the direction sought with a large enough effect; inconclusive = small, poorly fitted or top-dose-only effect, or another doubt; inactive = no such curve, though single readings can be large; an effect the other way counts as inactive or inconclusive. Unless noted, % is scaled to controls: 0 for no effect and ±100 for the full control effect; potency is read from the fitted curve at half-maximal effect.

SMILES	Tau fibril ThT	RGS12 GoLoco inh	Tau FP inhib	KDM4E inh	Tau fluor cs
O=C(N/N=C/c1c(O)n(-c2cccc3ccccc23)c(=O)[nH]c1=O)c1ccncc1	-13%	4%	-9%	13µM*	-3%
NCCc1cc(O)c(O)cc1O	7.1µM*	25µM*	25µM*	6.3µM*	10µM*[quencher]
COc1ccccc1-n1c(O)c(C=NCc2ccc3c(c2)OCO3)c(=O)[nH]c1=O	-5%	24%	1%	-21%	-3%
Cc1cc(C)cc(N2C(=O)/C(=C\c3ccc(N4CCN(C)CC4)o3)C(=O)NC2=S)c1	u	258%	-3%	-15%	-9%
CC(=O)[O-].CC(=O)[O-].O.O.[Cd+2]	x	-4%	x	x	x
CCCCC[CH2][Hg][S]C1=C2N=CNC2NC(N)=N1 (centres undefined)	x	-71%[14.2 µM]	x	x	x
CC1=NCCc2c1[nH]c1cc(O)ccc21	u	28µM*!	-2%	u	18µM*![quencher]
O=C1CC(N2CC=C(c3ccc(F)cc3)CC2)C(=O)N1c1ccc(F)cc1 (centres undefined)	32µM*	50%	u	u	u
CN1C[C@H](C(=O)N[C@@]2(C)O[C@@]3(O)C4CCCN4C(=O)C(Cc4ccccc4)N3C2=O)C[C@H]2c3cccc4[nH]cc(c34)C[C@H]21 (some centres undefined)	-2%	-1%	3%	-5%	u
O=[N+]([O-])c1ccc(-c2ccc(C=Nc3cccc4ccccc34)o2)cc1	16µM*	3%	-4%	u	-27%
CCn1c(C)[n+](CC)c2ccc(S(=O)(=O)NC)cc21	1%	18%	0%	7.9µM*	4%
Nc1cc(Cl)c2nonc2c1[N+](=O)[O-]	11µM*	-6%	-11%	-16%	u
NNCc1cccc(O)c1	u	5%	u	22µM*!	u
Cc1ccc(N=C=O)cc1N=C=O	x	11%	x	x	x
Nc1c(C(=O)NCc2ccco2)c2nc3ccccc3nc2n1Cc1ccccc1	u	31%	u	u	u
NC[C@@H](O)CSP(=O)(O)O	x	-3%[14.2 µM]	x	x	x
N#CSCSC#N	x	-13%	x	x	x
CC(C)c1cccc(O)c(=O)c1	u	5%	2%	7.9µM*	-17%
O=C(c1ccc2nc(-c3ccco3)c(-c3ccco3)nc2c1)N1CCC2(CC1)OCCO2	8.9µM*	-14%	20µM*	u	u
O=c1[nH]c(=S)[nH]c(O)c1N=Nc1ccc(S(=O)(=O)N2CCc3ccccc32)cc1	5µM*	6%	9%	-6%	u
C=CCN1C(=O)NC(=O)/C(=C/c2cc3c4c(c2)CCCN4CCC3)C1=O	18µM*	205%	u	20µM*	-29%
O=S(=O)(O)F	x	-34%	x	x	x
COc1ccc(CCN)cc1O	-7%	11%	0%	2%	-4%
COc1ccc(CN2C(=O)NC(=O)/C(=C/c3ccc([N+](=O)[O-])s3)C2=O)cc1	7.9µM*	41%	25µM*	25µM*	u
Cc1ccc(-n2c(O)c(/C=N/NC(=O)c3ccncc3)c(=O)[nH]c2=O)cc1C	u	2%	1%	22µM*	-8%
SMILES	Tau fibril ThT	RGS12 GoLoco inh	Tau FP inhib	KDM4E inh	Tau fluor cs
COc1cc(OC)c(OC)cc1CN1CCc2nc(N3CCN(c4ccccc4F)CC3)ncc2C1	u	x	7%	x	-4%
O=Cc1ccc(O)c(O)c1	-15%	4%	-8%	4.5µM*	-9%
Cc1cc(C)cc(N2C(=O)NC(=O)/C(=C\c3cccn3-c3ccccc3)C2=O)c1	-18%	28%	4%	6%	0%
CCCOC(=O)c1cc2c(cn1)[nH]c1ccccc12	u	5%	-17%	x	u
Nc1nc(=S)c2ncn(C3OC(CO)C(O)C3O)c2[nH]1 (centres undefined)	11µM*	-2%	u	u	u
O=NN(c1ccccc1)c1ccccc1	x	-1%	x	x	x
CCOC(=O)C1CCN(/C=C2/C(=O)NC(=O)N(c3ccc(OCC)cc3)C2=O)CC1	14µM*	3%	u	1%	-19%
CC(=O)[O][Hg][c]1ccccc1	u	1.6µM*!	u	2.2µM*	u
O=C1NC(=S)NC(=O)C1=Cc1cccn1-c1ccc(O)cc1	25µM*	13%	-7%	-5%	u
Oc1cc2c(cc1O)[C@H]1c3ccccc3CN[C@H]1CC2	u	-17%	u	25µM*	u
CC(C)[C@H]1C(=O)N2CCC[C@H]2[C@]2(O)O[C@](NC(=O)[C@@H]3C=C4c5cccc6[nH]cc(c56)C[C@H]4N(C)C3)(C(C)C)C(=O)N12	u	11µM*	u	u	u
O=[N+]([O-])c1ccc(N2CCNCC2)c2ncccc12	u	2%	-2%	1%	-13%
CCN(CC)c1ccc(/C=C2\C(=O)NC(=S)N(C)C2=O)o1	14µM*	211%	6%	0%	-10%
O=Cc1ccc(Cl)cc1Cl	x	0%	x	x	x
CC(C)(O)C1O[C@H]2CC[C@@]3(C)[C@@](O)(CC[C@H]4Cc5c([nH]c6ccccc56)[C@@]43C)C2=CC1=O (some centres undefined)	u	3%	u	x	16µM*[quencher]
O=C1NC(=O)N(Cc2ccc(F)cc2)C(=O)/C1=C\c1ccc(N2CCCC2)cc1	25µM*	67%	-5%	-26%	29%
CCCCn1c(NC(=O)c2ccco2)c(C(=O)OCC)c2nc3ccccc3nc21	13µM*	3%	16µM*	u	-26%
C=C1N2CCC(CC2)C1(O)c1ccc(C)cc1 (centres undefined)	-13%	-15%	-3%	-7%	-8%
c1ccc2c(N3CCNCC3)nsc2c1	22µM*	15%	u	u	-22%
CC(C)c1ccc(C(O)(C(=O)O)c2ccc(C(C)C)cc2)cc1	x	-2%[14.2 µM]	x	x	x
Cc1cc(C)n(-c2ccc(NN=C(C#N)C#N)cc2)n1	5µM*	-6%	8%	-22%	u
CC(=O)Nc1c2sscc-2n(C)c1=O	16µM*	-11%	u	x	-18%
OC[P+](CO)(CO)CO	x	-10%	x	x	x
O=C(NCCSc1c(-c2ccc(F)cc2)[nH]c2ccccc12)c1ccc(S(=O)(=O)N2CCOCC2)cc1	-1%	x	-5%	x	4.5µM*[quencher]
ClCC[N+]12CC[N+](CCCl)(CC1)C2 (tested in a mixture with another compound)	x	6%[14.2 µM]	x	x	x
